In the library only some 22% were active in any assay of this set; here they are far more common.
Measles CPE: protection of cells from measles virus | AID 841 | Measles virus-infected cells, CPE protection, absorbance | protection (pct of control), % at 4 µM | 1.5% of 140,000 active; in the data active = protection mostly above about 24%, no sharp cut-off; inactive = mostly below about 26%
CYP2C9 act: activators of human CYP2C9 | P11712 | recombinant CYP2C9, luciferin-H conversion, luminescence; stronger effect = higher value; factor 1 = untreated enzyme, 0 = blocked | activation factor at 5 µM | 1.4% of 96,000 active | AID 1024;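 active = activation factor of 2 or more for CYP2C9 at a 5 µM dose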
Target sequence (P11712 whole entry, looked up): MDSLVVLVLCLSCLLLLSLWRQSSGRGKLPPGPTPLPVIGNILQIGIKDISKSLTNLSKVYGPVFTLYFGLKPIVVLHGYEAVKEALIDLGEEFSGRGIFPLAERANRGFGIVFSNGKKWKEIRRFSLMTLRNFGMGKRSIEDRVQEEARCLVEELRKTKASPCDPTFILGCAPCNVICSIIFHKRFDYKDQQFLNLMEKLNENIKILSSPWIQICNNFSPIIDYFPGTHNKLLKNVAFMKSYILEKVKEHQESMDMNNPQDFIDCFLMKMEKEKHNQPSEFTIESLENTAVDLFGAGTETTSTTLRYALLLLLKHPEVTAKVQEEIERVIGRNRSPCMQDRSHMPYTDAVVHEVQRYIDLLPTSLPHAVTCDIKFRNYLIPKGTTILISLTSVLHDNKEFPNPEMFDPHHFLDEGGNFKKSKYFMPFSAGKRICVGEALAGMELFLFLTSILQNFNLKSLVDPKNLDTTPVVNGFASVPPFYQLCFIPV
CYP2C9 inhib: inhibitors of human CYP2C9 | P11712 | CYP2C9 Supersomes, luciferin-H conversion, luminescence | inhibition, % at 5 µM | 20% of 96,000 active | AID 777;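 active = blocking of liver enzyme CYP2C9 beyond about 50% at 5 µM, limit read from the data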
CYP2C19 act: cytochrome P450 2C19 (human) activation; P33261; recombinant CYP2C19, luciferin-H EGE luminescence; stronger effect = higher value; 0 = fully inhibited enzyme, 1 = untreated enzyme; activation factor at 5 µM; 96,000 tested, under 10 active;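 active = activation factor of at least 2 at 5 µM in the primary screen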
CYP2C19 inhib: inhibitors of human CYP2C19; inhibition, % at 5 µM; P33261; CYP2C19 Supersomes, luciferin-H EGE luminescence, 30 min; 21% of 96,000 active;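 active = CYP2C19 inhibition above a set limit at 5 µM in the primary screen, cut at about 50% in these data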
Each line names hits and unclear results; the compound was inactive in the other large screens.

Cc1ccc(NC(=O)COC(=O)COc2ccc(Cl)cc2)c([N+](=O)[O-])c1	none (no result: CYP2C9 act, CYP2C9 inhib, CYP2C19 act, CYP2C19 inhib)
O=C1c2ccccc2C(=O)N1CC1c2ccccc2CCN1C(=O)C1CCCCC1 (configuration not stated)	CYP2C19 inhib 73
COCCn1nnnc1C(c1ccc(OC)cc1OC)N1CCN(c2ccccc2F)CC1 (configuration not stated)	none
CC1=NN(c2ccccc2)C(=O)/C1=C/c1c(O)n(-c2ccc(F)c(Cl)c2)[nH]c1=O	none (no result: CYP2C9 act, CYP2C9 inhib, CYP2C19 act, CYP2C19 inhib)
COc1ccc(NC(=O)Cc2coc3ccc4ccccc4c23)cc1S(=O)(=O)N1CCOCC1	none (no result: CYP2C9 act, CYP2C9 inhib, CYP2C19 act, CYP2C19 inhib)
S=C(c1ccc(-c2ccc(Cl)c(Cl)c2)o1)N1CCOCC1	CYP2C9 inhib 88.8, CYP2C19 inhib 87.5
COC(=O)/C(=C1/Oc2cc(C)oc(=O)c2S1)C(F)(F)F	none (no result: CYP2C9 act, CYP2C9 inhib, CYP2C19 act, CYP2C19 inhib)
CCOc1cccc(OCCCCn2ccnc2)c1	CYP2C9 inhib 89, CYP2C19 inhib 99
Cc1sc(-c2ccncc2)nc1OC(=O)c1cc(Cl)cc(Cl)c1	CYP2C9 inhib 68, CYP2C19 inhib 53
O=C(Cc1ccccc1)Nc1ccc(NC(=O)c2cccc(Cl)c2)cc1	none (no result: CYP2C9 act, CYP2C9 inhib, CYP2C19 act, CYP2C19 inhib)
O=S(=O)(c1ccccc1C(F)(F)F)N1CCC(n2cnc3ccccc32)CC1	CYP2C9 inhib 71, CYP2C19 inhib 88
Cc1snc(S(=O)(=O)/C(C#N)=N/Nc2ccc(C(F)(F)F)cc2)c1C#N	CYP2C9 inhib 94
O=C(C1CCCN(S(=O)(=O)Cc2ccccc2)C1)N1CCC(Cc2ccccc2)CC1 (configuration not stated)	CYP2C9 inhib 85, CYP2C19 inhib 97
Cc1cccc(C)c1NC(=O)CSc1nnc([C@H](C)NC(=O)OC(C)(C)C)o1	none
Cc1cc(C)c2c(CC(=O)NCc3ccco3)coc2c1	CYP2C19 inhib 89 (no result: Measles CPE)
Cc1ccc(N2CCN(C(=O)c3ccccc3F)CC2)c(C)c1	CYP2C9 inhib 89, CYP2C19 inhib 100
Cc1cc(C)cc(C(=O)NC(=S)Nc2ccc(Cc3ccncc3)cc2)c1	none (no result: CYP2C9 act, CYP2C9 inhib, CYP2C19 act, CYP2C19 inhib)
COc1ccccc1C1(CC(=O)N2CCOCC2)CCOC(C(C)C)C1 (configuration not stated)	none
Cc1ccccc1NC(=O)c1ccc(-c2ccc(Cl)cc2Cl)o1	none
CNC(=S)N1CCN(C(=O)C2CCCO2)CC1 (configuration not stated)	none (no result: CYP2C9 act, CYP2C9 inhib, CYP2C19 act, CYP2C19 inhib)
C=CCNc1ncnc2c1cnn2-c1cccc(C)c1	CYP2C9 inhib 73, CYP2C19 inhib 66
CCc1ccc(NSc2ccccc2[N+](=O)[O-])cc1	CYP2C19 inhib 65
CC(C)COC(=O)C1C2C=CC3(CN(C4CCCC4)C(=O)C13)O2 (configuration not stated)	none
CN(C)C(=O)CSc1nnc(CCCCCNC(=O)OC(C)(C)C)o1	none
O=C(CCSCCc1ccccn1)Nc1c(F)cc(F)cc1Br	none (no result: CYP2C9 act, CYP2C9 inhib, CYP2C19 act, CYP2C19 inhib)
Cc1ccc2c(c1)nnn2C1CCN(CC(=O)Nc2ccc3c(c2)OCCO3)CC1	CYP2C9 inhib 50
COc1ccc(-c2cc(=O)c3ccccc3s2)cc1	CYP2C9 inhib 64
O=C1c2ccccc2C(=O)N1CCCCN(C(=O)c1cc([N+](=O)[O-])ccc1Cl)c1ccc(Cl)cc1	none (no result: CYP2C9 act, CYP2C9 inhib, CYP2C19 act, CYP2C19 inhib)
Cc1c(NC(=O)C(C)Sc2nc3ccccc3c(=O)n2CCO)c(=O)n(-c2ccccc2)n1C (configuration not stated)	CYP2C9 inhib 57.7
Cc1ccc(-c2nn3c(C)nnc3c3ccccc23)cc1S(=O)(=O)NC(C)c1ccccc1 (configuration not stated)	CYP2C9 inhib 73, CYP2C19 inhib 50
Cc1cccc(NS(=O)(=O)c2ccc(C)c(C(=O)OCC(=O)Nc3cc(C)on3)c2)c1	CYP2C9 inhib 94, CYP2C19 inhib 89
CCCc1cc(=O)oc2cc(OCc3ccc(OC)cc3)c(Cl)cc12	none (no result: CYP2C9 act, CYP2C9 inhib, CYP2C19 act, CYP2C19 inhib)
Cc1ccsc1-c1nc(CSCC(=O)NCc2ccc3c(c2)OCO3)c(C)o1	CYP2C9 inhib 79
CCCn1c(SCC(=O)N2CCCc3ccccc32)nnc1-c1ccccn1	CYP2C19 inhib 79
COC(=O)c1ccc(/C=C(\C#N)c2nc3ccccc3s2)cc1	none
Cc1ccc(S(=O)(=O)c2nc(-c3ccccc3)oc2NCc2cccnc2)cc1	CYP2C9 inhib 73, CYP2C19 inhib 77
CN(c1ccccc1C(=O)Nc1ccc(S(=O)(=O)N2CCOCC2)cc1)S(=O)(=O)c1ccccc1	none (no result: CYP2C9 act, CYP2C9 inhib, CYP2C19 act, CYP2C19 inhib)
Cc1c(C(=O)Nc2cccc(Cl)c2)oc2ccc(S(=O)(=O)N3CCC4(CC3)OCCO4)cc12	none
COc1cc(CNc2nc3ccccc3n2C)cc(OC)c1OC	none (no result: CYP2C9 act, CYP2C9 inhib, CYP2C19 act, CYP2C19 inhib)
COC(=O)c1nnn(CC(=O)Nc2cccc(Cl)c2)c1C(=O)OC	CYP2C9 inhib 70.5, CYP2C19 inhib 79.1

High-throughput results: PubChem BioAssay, several laboratories
